Screening results: PubChem BioAssay, several laboratories
This is a sample that favours compounds with a hit; in the whole collection about 1.6% have one here.
STAT1 inh = STAT1 signaling inhibitors, primary screen, cell-based, HTS, luciferase reporter; NIH 3T3 STAT1-luciferase reporter, IFN-gamma, luminescence; inhibition, % at 5.5 µM; 200,000 compounds, 0.35% hits; AID 920, 2007;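 active means inhibition above a set limit, the mean inhibition across all tested compounds plus 3 SD, cut at about 34% in these data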;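 further: 0% = IFN-gamma with DMSO and 100% = IFN-gamma with 300 µM nifuroxazide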
TRAIL sens C8 = viability loss with TRAIL in NB7+C8 cells, primary screen, TRAIL sensitizer project, cell-based, ATPlite luminescence; inhibition (viability loss, TRAIL sensitization), % at 10 µM; 360,000 compounds, 1% hits;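 active means compounds causing at least 50% loss of cell viability in the single-dose screen, relative to plate controls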
Platelet DG rel = inhibitors of platelet dense granule secretion, primary screen, cell-based, MLPCN, human platelets | human platelet-rich plasma, SFLLRN dense granule ATP release, luminescence | inhibition, %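 (compounds screened at 7.5 µM in platelet-rich plasma)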 | 300,000 compounds, 0.22% hits | AID 1663, 2009;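 active means mean replicate score, as percent of positive control, at or above 50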
STAT3 inh = IL-6 driven STAT3 reporter inhibitors, primary screen, U3A cells, luciferase, luminescence, MLSCN library. IL-6 STAT3-luciferase reporter; host cell line lacks STAT1. inhibition, % at 5.5 µM. 190,000 compounds, 0.89% hits;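 active means inhibition above the mean inhibition across all screened compounds plus 3 SD, cut at about 44% in these data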;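 further: 0% = DMSO only wells and 100% = 100 µM nifuroxazide control wells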
PPC-1+TRAIL kill = compounds killing PPC-1 cancer cells with TRAIL present, primary screen, TRAIL potentiator project, ATPLite luminescence, uHTS | PPC-1 cells + TRAIL, ATPLite viability luminescence | cell killing (% activity), % at 4 µM or 5 µM | 220,000 compounds, 0.41% hits | AID 1443, 2008;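 active means cell killing above 50% in the first pass at 4 µM, then a duplicate retest at 5 µM averaging 50% or more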;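 further: plate controls were cells with TRAIL plus DMSO for no effect and medium-only wells lacking cells for full effect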
PPC-1 tox = cytotoxicity in PPC-1 cells, confirmation, cytotoxicity control for TRAIL apoptosis potentiator project, cell-based, ATP content luminescence; shares compounds with PPC-1+TRAIL kill; PPC-1 viability, ATPlite luminescence, overnight; cytotoxicity, % at 5 µM; 1,200 compounds, 50% hits; AID 1447, 2008;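 active means reconfirmed compounds whose average cytotoxicity reaches 50% or more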;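 further: 0% = DMSO-treated cells and 100% = wells holding medium but no cells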
Starred values were filed as active, the others as inactive.

What do the screens show for `CC(C)(C)C(=O)Nc1cc2nn(-c3ccccc3)nc2cc1Cl`?
STAT1 inh: 83*; TRAIL sens C8: 93*; STAT3 inh: 104*; PPC-1+TRAIL kill: 96*; PPC-1 tox: 96*

Results for O=[N+]([O-])c1cc(/C=N/NC(=S)Nc2ccccc2Cl)ccc1Cl ?
STAT1 inh: -17; TRAIL sens C8: 0; STAT3 inh: 4; PPC-1+TRAIL kill: 37; PPC-1 tox: 28

What do the screens show for `CC(C)(C)c1ccc(/C=N/NC(=O)c2ccccn2)cc1`?
STAT1 inh: 43*; TRAIL sens C8: 76*; Platelet DG rel: 17; STAT3 inh: 68*; PPC-1+TRAIL kill: 64*; PPC-1 tox: 61*

What do the screens show for `Cc1ccc2c(c1)[nH]c1c(N3CCN(Cc4ccccc4)CC3)ncnc12`?
STAT1 inh: 22; TRAIL sens C8: 33; Platelet DG rel: 2; STAT3 inh: 31; PPC-1+TRAIL kill: 26

How did COc1ccc(/C=C/c2nc3ccccc3n2C)cc1 do in these assays?
STAT1 inh: 94*; TRAIL sens C8: 88*; Platelet DG rel: 113*; STAT3 inh: 102*; PPC-1+TRAIL kill: 93*; PPC-1 tox: 92*

How did O=C(CCl)N=c1sccn1Cc1ccc(Cl)cc1Cl do in these assays?
STAT1 inh: 90*; TRAIL sens C8: 97*; Platelet DG rel: -12; STAT3 inh: 60*; PPC-1+TRAIL kill: 98*; PPC-1 tox: 96*

How did CC(=O)N=c1sc2cc(C)ccc2n1C do in these assays?
STAT1 inh: 4; TRAIL sens C8: -10; Platelet DG rel: -1; STAT3 inh: 41; PPC-1+TRAIL kill: -6; PPC-1 tox: -6

Results for COc1ccc(/C=N/Nc2nnc(Cc3ccccc3)c(=O)[nH]2)cc1OC ?
TRAIL sens C8: 68*; Platelet DG rel: 4; PPC-1+TRAIL kill: 59*; PPC-1 tox: 59*

What do the screens show for `COCC(=O)Nc1c(C(=O)Nc2ccc3c(c2)OCO3)oc2ccccc12`?
TRAIL sens C8: 12; Platelet DG rel: -10

How did CC1=C(C(=O)N2CCCCCC2)CC(CC(=O)NCCN2CCOCC2)C(=O)N1CCC1=CCCCC1 (centres undefined) do in these assays?
TRAIL sens C8: -9

What do the screens show for `C[C@H](CO)N1C[C@H](C)[C@@H](CN(C)S(=O)(=O)c2ccc(Oc3ccccc3)nc2)OCc2cn(nn2)CCCC1=O`?
TRAIL sens C8: 9

How did N/C(=N\OC(=O)c1ccco1)c1cccnc1 do in these assays?
STAT1 inh: -16; TRAIL sens C8: 0; Platelet DG rel: 3; STAT3 inh: 9; PPC-1+TRAIL kill: -12

Results for COc1ccc(S(=O)(=O)N2CCOCC2)cc1NC(=O)C1CCN(S(=O)(=O)c2ccc(Cl)cc2)CC1 ?
TRAIL sens C8: -6

What do the screens show for `O=C(CCCN1C(=O)CCC1=O)Nc1ccc2c(c1)OCO2`?
STAT1 inh: 1; TRAIL sens C8: -2; Platelet DG rel: -11; STAT3 inh: 10; PPC-1+TRAIL kill: 8; PPC-1 tox: 9

How did COc1ccc(-c2cc(=O)c3cc(OC)ccc3[nH]2)cc1 do in these assays?
STAT1 inh: -58; TRAIL sens C8: 73*; Platelet DG rel: 27; STAT3 inh: 38; PPC-1+TRAIL kill: 65*; PPC-1 tox: 62*

How did Cn1cnnc1SCCn1c(N2CCCCC2)nc2c1c(=O)[nH]c(=O)n2C do in these assays?
STAT1 inh: 1; TRAIL sens C8: -16; Platelet DG rel: 0; STAT3 inh: 4; PPC-1+TRAIL kill: 5; PPC-1 tox: 4

What do the screens show for `CC(C)CC(=O)/C(=C/c1ccc(N(C)C)cc1)n1cncn1`?
TRAIL sens C8: -17; Platelet DG rel: -2

What do the screens show for `CC(=O)NC(c1ccc(F)c(F)c1)c1nc(-c2cc3ccccc3o2)cs1` (centres undefined)?
TRAIL sens C8: -14

Results for COc1cc(C(=O)O/N=C(\N)c2ccccn2)cc(OC)c1OC ?
TRAIL sens C8: -15; Platelet DG rel: 3; PPC-1+TRAIL kill: -1

What do the screens show for `Cc1cc(OC(C)C(=O)NCC2CCC(C(=O)O)CC2)c2c(C)cc(=O)oc2c1` (centres undefined)?
TRAIL sens C8: 22; Platelet DG rel: 2

What do the screens show for `CCOC(=O)N1CCN(C(=O)CSCC(=O)Nc2nc(-c3ccc(OC)cc3)cs2)CC1`?
STAT1 inh: 4; TRAIL sens C8: 0; Platelet DG rel: -4; STAT3 inh: 18; PPC-1+TRAIL kill: 12

Results for Cc1cc(NC(=O)CSc2ccc(-c3nc4cc(C)c(C)cc4[nH]3)cn2)no1 ?
STAT1 inh: -22; TRAIL sens C8: 43; Platelet DG rel: 2; STAT3 inh: 8; PPC-1+TRAIL kill: 59*; PPC-1 tox: 45

Results for CCOc1ccc(C(=O)Nc2ccccc2C(=O)O)cc1 ?
STAT1 inh: 15; TRAIL sens C8: 75*; Platelet DG rel: 2; STAT3 inh: 30; PPC-1+TRAIL kill: 62*; PPC-1 tox: 62*

How did O=c1[nH]cnc2c1ncn2[C@@H]1C[C@@H](O)[C@H](CO)O1 do in these assays?
TRAIL sens C8: -18; Platelet DG rel: 0

Results for Cc1ccc(S(=O)(=O)N2[C@H](CC(=O)Oc3ccccc3)OC[C@@H]2C(C)C)cc1 ?
TRAIL sens C8: -4

How did C=CCNC(=O)c1ccsc1N do in these assays?
TRAIL sens C8: 2

How did CC(=O)c1ccc2c(c1)N(Cc1ccccc1Cl)C(=O)C(C)S2 (centres undefined) do in these assays?
TRAIL sens C8: 17

How did O=C(O)c1ccc(NC(=S)NC(=O)c2ccc(-c3ccc(Br)cc3)o2)cc1 do in these assays?
TRAIL sens C8: 7; Platelet DG rel: 5

How did CCn1c(/C=C/c2ccccc2)nc2ccccc21 do in these assays?
STAT1 inh: -37; TRAIL sens C8: 72*; Platelet DG rel: 8; STAT3 inh: 21; PPC-1+TRAIL kill: 66*; PPC-1 tox: 68*

What do the screens show for `CC1(C(=O)NS(=O)(=O)c2ccccc2OC(F)(F)F)CCN1C(=O)c1ccco1` (centres undefined)?
TRAIL sens C8: -14

What do the screens show for `Cc1ccc(-n2nc3cc(C)c(NC(=S)NC(=O)/C=C/c4ccco4)cc3n2)cc1`?
STAT1 inh: -15; TRAIL sens C8: 43; Platelet DG rel: 8; STAT3 inh: -4; PPC-1+TRAIL kill: 18

What do the screens show for `C=CCn1c(C)nc2ccccc2c1=O`?
STAT1 inh: 4; TRAIL sens C8: 1; Platelet DG rel: -9; STAT3 inh: 6; PPC-1+TRAIL kill: 6

How did O=C(/C=C/c1ccccc1)Nc1cccc(C(=O)O)c1 do in these assays?
STAT1 inh: 96*; TRAIL sens C8: 81*; Platelet DG rel: 6; STAT3 inh: 107*; PPC-1+TRAIL kill: 64*; PPC-1 tox: 61*
